Molecules are shown by their SMILES. About 83,000 compounds went through this panel and 20% of them were active in at least one assay; those are over-represented in the sample as a whole.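 Note: values are percent growth. 100 is the growth of untreated cells, values between 100 and 0 indicate rising inhibition; between -100 and 0 indicates cell death.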 Calls of active or inactive are those of the source. How the source made its calls: active means growth percent below 10; inactive means the rest.

In the test the test system is SNB-75 CNS. Briefly: NCI-60 one-dose screen, 48 h (100 = growth as untreated, 0 = no growth, -100 = all killed). The following applies: 10 µM.
With `COc1ccc(/C=C2\CCCC3=C2NC(N)=NC3c2ccc(OC)cc2)cc1` (stereo not given), the growth was 87.4% (inactive). Take `CN(C)CCCOc1cccc(NC2=C(Cl)C(=O)C(Nc3cccc(OCCCN(C)C)c3)=C(Cl)C2=O)c1`: the growth was 53.8% (inactive). As for `N#CC1=C(N)Oc2cc(N)ccc2C1c1cccnc1` (stereo not given), the figure is 79.3% (inactive); as for `COc1cc(/C=C/c2cc(/C=C/c3ccc(O)c(OC)c3)n(C(=O)Nc3ccc(C)cc3)n2)ccc1O`, 9.53% (active). Take `Cc1ccc(-n2nnnc2N)c(C)c1`: the growth was 101% (inactive). Regarding `CCCCN(CCCC)C(=O)[C@H](CC)[C@@H]1CC[C@@H](C)[C@@H]([C@H](C)[C@@H](O)[C@@H](C)C(=O)[C@H](CC)C2O[C@]3(C=C[C@@H](O)[C@]4(CC[C@@](C)([C@H]5CC[C@](O)(CC)[C@H](C)O5)O4)O3)[C@H](C)C[C@@H]2C)O1` (stereo not given in full), the growth was -12.4% (active).

Regarding `COc1ccc2c(c1)C(=O)/C(=C/c1ccc([N+](=O)[O-])o1)O2`, the growth is 9.47% (active). Regarding `Cc1ccc(S(=O)(=O)N(C)CCCCCC(=O)O)cc1`, the growth was 94% (inactive). `NC1=NC(c2ccc(Cl)cc2)C2=C(N1)/C(=C/c1ccc(Cl)cc1)CCC2` (stereo not given): the growth was 87.3% (inactive). For the compound `S=C(NCc1ccccc1)NCc1ccccc1`, the growth was 82.2% (inactive). Consider `COc1cc2cc(Oc3ccc(NC(=O)c4ccccc4)cc3)c(C)nc2cc1OC`, for which the growth was 54.1% (inactive). As for `Cc1c(Cl)cccc1NC(=O)CN1CCOCC1`, the figure is 88.9% (inactive); as for `C=CCN(CC=C)C(=O)[C@H](CC)[C@@H]1CC[C@@H](C)[C@@H]([C@H](C)[C@@H](O)[C@@H](C)C(=O)[C@H](CC)C2O[C@]3(C=CC(=O)[C@]4(CC[C@@](C)([C@H]5CC[C@](O)(CC)[C@H](C)O5)O4)O3)[C@H](C)C[C@@H]2C)O1` (stereo not given in full), 38.7% (inactive); as for `CCN1CCN(CCC(=O)Nc2cccc(-n3cc(-c4ccncc4)c(-c4ccc(Cl)c(OC)c4)n3)c2)CC1`, 9.22% (active).

For the compound `Nc1ccn(Cc2nnc(CCC(=O)c3nc4ccccc4[nH]3)o2)c(=O)n1`, the growth was 67.5% (inactive).

In the case of `Cc1ccc2nc(Cl)c(-c3nc4ccccc4o3)cc2c1`, the growth is 90.2% (inactive). As for `C/C=C/CSC(C)(C)C(=O)NC`, the figure is 92% (inactive). As for `COc1cc2c(Nc3ccc(S(N)(=O)=O)cc3)ncnc2c(OC)c1OC`, the figure is 89.5% (inactive); as for `CC(=O)OC1C=CC(OC(C)=O)O1` (stereo not given), 95.3% (inactive); as for `CC(=O)C1N=NCC1c1ccccc1` (stereo not given), 92.1% (inactive). The same measure for `O=C(CN(C1CCCCC1)C1CCCCC1)Nc1ccc(S(=O)(=O)c2ccc(NC(=O)CN(C3CCCCC3)C3CCCCC3)cc2)cc1`: 55.8% (inactive); for `Cc1c[nH]c(=O)n(Cc2nnc(CCC(=O)c3nc4ccccc4[nH]3)o2)c1=O`: -33% (active); for `O=C(CCn1cnc2c(cc(-c3ccccc3)n2-c2ccccc2)c1=O)Nc1ccc(F)cc1`: 4.9% (active). With `CN(C)CCOc1cccc(NC2=C(Cl)C(=O)C(Nc3cccc(OCCN(C)C)c3)=C(Cl)C2=O)c1`, the growth is 84% (inactive). On to `CN1CCN(CCC(=O)Nc2cccc(-n3cc(-c4ccncc4)c(-c4ccc(Cl)c(O)c4)n3)c2)CC1`, for which the growth is 24.5% (inactive). `CC(=O)Nc1ccc(CC[C@H]2CCC/C=C/[C@@H]3C[C@H](O)C[C@H]3[C@H](O)/C=C/C(=O)O2)cc1`: the growth was 30.3% (inactive). Turning to `CN(C)CCN(Cc1ccccc1)c1ccc2ccccc2n1`, the growth was 82% (inactive). The same measure for `C/C(=N\O)c1ccc(NC(=O)CSc2nnc(-c3ccccc3)n2-c2ccccc2)cc1`: 45.8% (inactive); for `CCC(CC)n1c(C)cc(=O)n1C(CC)CC`: 95.3% (inactive); for `CC[C@@H](C(=O)[C@H](C)[C@H](O)[C@@H](C)[C@H]1O[C@H]([C@@H](CC)C(=O)O)CC[C@H]1C)C1O[C@]2(C=C[C@@H](O)[C@]3(CC[C@@](C)([C@H]4CC[C@](O)(CC)[C@H](C)O4)O3)O2)[C@H](C)C[C@@H]1C` (stereo not given in full): -12.7% (active). For `O=C(O)c1cc([N+](=O)[O-])ccc1Oc1ccccc1`, the growth is 98.1% (inactive).

In the case of `O=[N+]([O-])c1cccc(/C=N/NC(=S)NC23CC4CC(CC(C4)C2)C3)c1`, the growth is 17.9% (inactive).

As for `COc1cc(C(=O)n2nc(-c3cc(OC)c(OC)c(OC)c3)nc2N)cc(OC)c1OC`, the growth is 81.9% (inactive).

`COc1ccc(-c2n[nH]nc2-c2cc(OC)c(OC)c(OC)c2)cc1`: the growth is 50.1% (inactive).

On to `C=CCN(CC=C)C(=O)[C@H](CC)[C@@H]1CC[C@@H](C)[C@@H]([C@H](C)[C@@H](O)[C@@H](C)C(=O)[C@H](CC)C2O[C@]3(C=C[C@@H](O)[C@]4(CC[C@@](C)([C@H]5CC[C@](O)(CC)[C@H](C)O5)O4)O3)[C@H](C)C[C@@H]2C)O1` (stereo not given in full), for which the growth is -7.45% (active).

The record behind these values is PubChem BioAssay (NCI).
